# Data taken from PubChem BioAssay (NCI).
# Compounds without any hit were thinned out: in the full panel of roughly 79,000, 15% have a hit. Unmarked numbers belong to inactive results. Activity calls are given as the source filed them. Rule as the data show it: active = growth inhibition above about 70%; inactive = the rest.
# Test: NCI Yeast Anticancer Drug Screen. Data for the bub3 strain (AID 167)
# Conditions: S. cerevisiae bub3 mutant strain, at 50.0 µM (retest, dose inferred, filed as 5.0), active compounds read high
# In short: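 Part of a panel of yeast mutants defective in DNA damage repair or cell cycle regulation. Each strain is grown with compound, and inhibition is calculated relative to solvent-treated cultures.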
row,Structure (SMILES),growth inhibition
1,CC(NNC(=S)N1CCCC1)c1ccc2ccccc2n1 (centres undefined),97% (active)
2,c1cc(CCSSCCc2ccncc2)ccn1,98% (active)
3,CCOC(=O)C(N=Nc1ccc(Br)c(C)c1)C(C)=O (centres undefined),64%
4,N#CC(C(=O)CCCC(=O)Nc1cccc([N+](=O)[O-])c1)c1cccc2ccccc12 (centres undefined),2%
5,Cc1ccc(S(=O)(=O)NNC(=O)c2sc(-c3nc(C)c(C(=O)NNS(=O)(=O)c4ccc(C)cc4)s3)nc2C)cc1,98% (active)
6,Nc1nc(Cl)cc(Nc2ccc(Cl)c(Cl)c2)n1,92% (active)
7,CN(C)C=Nc1c2ccccc2nc2ccccc12,71% (active)
8,Cc1cc(N=[N+]=[N-])c2cc(C3CCCCC3)ccc2n1,96% (active)
9,CCN(CC)C(=O)CCCCC(=O)OC(C)C,-10%
10,CC12CCC(C(Br)(Br)C1=O)C2(C)C (centres undefined),74% (active)
11,CCCCCCCCN(CCCCCCCC)C(=O)C(C)O (centres undefined),99% (active)
12,O=C1C=CC(=O)C1=Cc1ccc(Cl)c(Cl)c1,99% (active)
13,COc1ccc([N+](=O)[O-])cc1NC(=O)Nc1ccc(C(=O)OCC(C)C)cc1,47%
14,CCOC(=O)n1c2ccccc2c(=O)n1CCO,-11%
15,CC(=O)OC12CCC3C4CC=C5CC(O)CCC5(C)C4C(=O)C3C1(C)N1CC(C)CC(O)C1C2C (centres undefined),74% (active)
16,Cc1cccnc1NC(=S)Nc1ccccc1Cl,95% (active)
17,CS(=O)(=O)OCCN(CCOS(C)(=O)=O)c1ccc(C=Nc2ccc(-c3cnc(-c4ccc(Cl)cc4)s3)cc2)c(Cl)c1,92% (active)
18,CC1(Cc2ccccc2)CCCC(C=O)C1=O.[Cu+2] (centres undefined),96% (active)
19,C[N+]1(c2ccccc2)C=C(c2ccccc2)SC1=S (centres undefined),67%
20,CC12CCC3c4cc(O)ccc4CCC3C1CCC2O (centres undefined),54%

# Same assay, conditions: S. cerevisiae bub3 mutant strain, at 50.0 µM, active compounds read high
row,Structure (SMILES),growth inhibition
1,OCCSCc1cc(Cl)cc(Cl)c1O,78% (active)
2,CC(=O)Nc1ccccc1C(O)(c1ccccc1)c1ccccc1,14.7%
3,Cc1cc(N=Nc2ccccc2C)c(N)cc1N,99.3% (active)
4,O=C(Nc1ccc(Cl)cc1)Nc1nnc(/C=C/c2ccc(Cl)c(Cl)c2)o1,-4.75%
5,CCCCCCCCCCCC(=O)OCCOC(=O)CCCCCCCCCCC,-3.35%
6,CCN(C(C)=O)c1ccc2c(c1)Cc1ccccc1-2,97.4% (active)
7,O=[N+]([O-])c1cccn2nc(C3OC(CO)C(O)C3O)nc12 (centres undefined),-11.4%
8,Oc1cc(CNCc2ccccc2)c(O)c(CNCc2ccccc2)c1,1.95%
9,N#CSC#Cc1ccc(C#CSC#N)cc1,88.3% (active)
10,O=C(O)/C=C/C(=O)NNc1nc2ccccc2s1,-13.2%
11,COc1ccc2c(c1)[n+]([O-])c(-c1ccc(C)cc1)c(N)[n+]2[O-],99.4% (active)
12,C=CCc1cc([N+](=O)[O-])ccc1O,92.3% (active)
13,CC(C)C1=CC23CCC4C(C)(C(=O)O)CCCC4(C)C2CC1c1c(O)ccc(O)c13 (centres undefined),99.2% (active)
14,NC(=O)C(CCc1cccc2ccccc12)c1ccccc1 (centres undefined),95.8% (active)
15,CC(CO)CCC(=O)C(C)C1C(=O)CC2CC3CC(O)CCC3(C)CC21C (centres undefined),63.6%
16,Oc1c(Cl)cc(Cl)cc1/C=C1\C=Nc2ccccc21,5.2%
17,CCCC(C(=O)OCCN1CCCC1(C)C)C1CCCC1 (centres undefined),36.5%
18,OCCN1CCN(CCCN2c3cc(Cl)ccc3Sc3ccsc32)CC1,97.6% (active)
19,O=C(O)/C=C/c1ccc2c(c1)CCCC2,64%
20,CC(NNC(=S)N1CCCC1)c1ccc2ccccc2n1 (centres undefined),98.2% (active)
21,c1cc(CCSSCCc2ccncc2)ccn1,38.4%
22,CCOC(=O)C(N=Nc1ccc(Br)c(C)c1)C(C)=O (centres undefined),88% (active)
23,N#CC(C(=O)CCCC(=O)Nc1cccc([N+](=O)[O-])c1)c1cccc2ccccc12 (centres undefined),6.2%
24,Cc1ccc(S(=O)(=O)NNC(=O)c2sc(-c3nc(C)c(C(=O)NNS(=O)(=O)c4ccc(C)cc4)s3)nc2C)cc1,14.3%
25,Nc1nc(Cl)cc(Nc2ccc(Cl)c(Cl)c2)n1,93.2% (active)
26,CN(C)C=Nc1c2ccccc2nc2ccccc12,75% (active)
27,Cc1cc(N=[N+]=[N-])c2cc(C3CCCCC3)ccc2n1,90.9% (active)
28,CCN(CC)C(=O)CCCCC(=O)OC(C)C,-7.2%
29,CC12CCC(C(Br)(Br)C1=O)C2(C)C (centres undefined),86.8% (active)
